Laboratory results reported in PubChem BioAssay (NCATS).
Inconclusive results are not listed. The source made the active and inactive calls. Calls follow the shape of the dose curve; as a rule, active = well fitted curve in the direction sought with a large enough effect; inconclusive = small, poorly fitted or top-dose-only effect, or another doubt; inactive = no such curve, though single readings can be large; an effect the other way counts as inactive or inconclusive.

Legend:
HACAT = test: qHTS assay to identify novel small-molecules to repurpose for Merkel cell carcinoma treatment (AID 1296009); conditions: MCC and control cell lines, CellTiter-Glo viability, 72 h; at 44.8 µM (top of the series) unless noted; also: nearly all actives have a fitted effect of over 60% in size
Procedure, shortened: (§1)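 Cells were treated for 72 hr at 37 degree celsius with compounds in 8- or 11-point dose response. Viability was read by CellTiter-Glo luminescence, normalized to no-cell (cytotoxicity) and DMSO controls.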

NIH3T3 = test: as above; conditions: MCC and control cell lines, CellTiter-Glo viability, 72 h; at 44.8 µM (top of the series) unless noted
Procedure, shortened: as §1

C33A = test: Primary qHTS to identify gynecologic anti-cancer compounds using libraries of approved drugs and bioactive compounds (AID 1345084); conditions: Gynecologic cancer cell panel viability, ATPlite luminescence, 48 h; series mostly up to 57.5 µM; also: % is scaled to controls: 0 for no effect and ±100 for the full control effect; nearly all actives have a fitted effect of over 55% in size
Procedure, shortened: (§2)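 Cell viability after 48 h drug treatment, ATPlite luminescence readout; five doses.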

CAOV3 = test: as above; conditions: Gynecologic cancer cell panel viability, ATPlite luminescence, 48 h; series mostly up to 57.5 µM
Procedure, shortened: as §2

CASKI = test: as above; conditions: Gynecologic cancer cell panel viability, ATPlite luminescence, 48 h; series mostly up to 57.5 µM
Procedure, shortened: as §2

Es-2 = test: as above; conditions: Gynecologic cancer cell panel viability, ATPlite luminescence, 48 h; series mostly up to 57.5 µM
Procedure, shortened: as §2

HeLa = test: as above; conditions: Gynecologic cancer cell panel viability, ATPlite luminescence, 48 h; series mostly up to 57.5 µM
Procedure, shortened: as §2

Hek293T = test: as above; conditions: Gynecologic cancer cell panel viability, ATPlite luminescence, 48 h, control line for the selectivity index; series mostly up to 57.5 µM
Procedure, shortened: as §2

JEG-3 = test: as above; conditions: Gynecologic cancer cell panel viability, ATPlite luminescence, 48 h; series mostly up to 57.5 µM
Procedure, shortened: as §2

O=C(/C=C/c1ccc(O)c(O)c1)OC[C@H]1O[C@@H](OC2CCCCC2O)[C@H](O)[C@@H](O)[C@@H]1O (stereo partly specified)
inactive: outcome (HACAT) inactive [at 17.4 µM] | outcome (NIH3T3) inactive [at 17.4 µM] | Potency (C33A) | Potency (CAOV3) | outcome (CASKI) | Potency (Es-2) | Potency (HeLa) | Potency (Hek293T) | Potency (JEG-3)

C=C1C(OC(C)=O)[C@@]23CCC4[C@](C)(C(=O)O)CCC[C@@]4(C)[C@]2(O)CC[C@H]1C3 (stereo partly specified)
inactive: outcome (HACAT) | outcome (NIH3T3) | Potency (C33A) | Potency (CAOV3) | outcome (CASKI) | Potency (Es-2) | Potency (HeLa) | Potency (Hek293T) | Potency (JEG-3)

C/C=C/C=C/C(O)=C1/C(=O)[C@]2(C)C3/C(=C(O)/C=C/C=C/C)C(=O)C4(C)C1[C@]1(C)O[C@@]4(O)[C@@]3(C)O[C@@]12O
inactive: outcome (HACAT) inactive [at 17.4 µM] | outcome (NIH3T3) inactive [at 17.4 µM] | Potency (C33A) | Potency (CAOV3) | outcome (CASKI) | Potency (Es-2) | Potency (HeLa) | Potency (Hek293T) | Potency (JEG-3)

COc1cc(O)c2c(c1Cl)CC(C)OC2=O (stereo unspecified)
inactive: outcome (HACAT) | outcome (NIH3T3) | Potency (C33A) | Potency (CAOV3) | outcome (CASKI) | Potency (Es-2) | Potency (HeLa) | Potency (Hek293T) | Potency (JEG-3)

CC1=C(CO)C2(C)CCCC(C)(C)C2C(O)C1O (stereo unspecified)
inactive: outcome (HACAT) | outcome (NIH3T3) | Potency (C33A) | Potency (CAOV3) | outcome (CASKI) | Potency (Es-2) | Potency (HeLa) | Potency (Hek293T) | Potency (JEG-3)

C=C(COC(=O)CC(C)C)C1Cc2cc(C(C)=O)ccc2O1 (stereo unspecified)
inactive: outcome (HACAT) | outcome (NIH3T3) | Potency (C33A) | Potency (CAOV3) | outcome (CASKI) | Potency (Es-2) | Potency (HeLa) | Potency (Hek293T) | Potency (JEG-3)

CC(C)=CCC/C(C)=C/CO[C@@H]1O[C@H](CO[C@@H]2O[C@@H](CO)[C@H](O)[C@H]2O)[C@@H](O)[C@H](O)[C@H]1O
inactive: outcome (HACAT) inactive [at 17.4 µM] | outcome (NIH3T3) inactive [at 17.4 µM] | Potency (C33A) | Potency (CAOV3) | outcome (CASKI) | Potency (Es-2) | Potency (HeLa) | Potency (Hek293T) | Potency (JEG-3)

CC(=O)/C=C/C1(O)C(C)=CC(=O)CC1(C)C (stereo unspecified)
inactive: outcome (HACAT) | outcome (NIH3T3) | Potency (C33A) | Potency (CAOV3) | outcome (CASKI) | Potency (Es-2) | Potency (HeLa) | Potency (Hek293T) | Potency (JEG-3)

CCc1nnc(NS(=O)(=O)c2ccc(NC(=S)NC(=O)/C=C/c3ccc(F)cc3)cc2)s1
inactive: outcome (HACAT) | outcome (NIH3T3) | Potency (C33A) | Potency (CAOV3) | outcome (CASKI) | Potency (Es-2) | Potency (HeLa) | Potency (Hek293T) | Potency (JEG-3)

O=C(O)/C=C/c1ccc2occc2c1O[C@@H]1O[C@H](CO)[C@@H](O)[C@H](O)[C@H]1O
inactive: outcome (HACAT) | outcome (NIH3T3) | Potency (C33A) | Potency (CAOV3) | outcome (CASKI) | Potency (Es-2) | Potency (HeLa) | Potency (Hek293T) | Potency (JEG-3)

CC(=C\C(C)O)/C=C(\C)C(=O)CC1CC(CC(N)=O)CC(=O)O1 (stereo unspecified)
inactive: outcome (HACAT) | outcome (NIH3T3) | Potency (C33A) | Potency (CAOV3) | outcome (CASKI) | Potency (Es-2) | Potency (HeLa) | Potency (Hek293T) | Potency (JEG-3)

Nc1ncnc2c1ncn2[C@H]1O[C@@H](C(=O)N2CCN(CC(=O)Nc3cccc4c3CNC4=O)CC2)[C@H](O)[C@@H]1O
inactive: outcome (HACAT) | outcome (NIH3T3) | Potency (C33A) | Potency (CAOV3) | outcome (CASKI) | Potency (Es-2) | Potency (HeLa) | Potency (Hek293T) | Potency (JEG-3)

CCCC/C=C\CCCCCc1cc(=O)c2ccccc2n1C
inactive: outcome (HACAT) | outcome (NIH3T3) | Potency (C33A) | Potency (CAOV3) | outcome (CASKI) | Potency (Es-2) | Potency (HeLa) | Potency (Hek293T) | Potency (JEG-3)

CCC(C)/C=C(C)/C=C/C(=O)C1CCC(O)C(C)(O)C1=O (stereo unspecified)
inactive: outcome (HACAT) | outcome (NIH3T3) | Potency (C33A) | Potency (CAOV3) | outcome (CASKI) | Potency (Es-2) | Potency (HeLa) | Potency (Hek293T) | Potency (JEG-3)

COc1cc(C)c(C(=O)OC2C(C)OC(OC3CCC(C)C4C3C=C(C)C3/C(C)=C\CC/C(C)=C/C5(C)C=C(C(=O)O)C(C)CC56OC(=O)/C(=C(\O)C34C)C6=O)C(O)C2O)c(OC)c1 (stereo unspecified)
inactive: outcome (HACAT) inactive [at 9.27 µM] | outcome (NIH3T3) inactive [at 9.27 µM] | activity change, negative = cytotoxicity (C33A) 17.6% [at 11.6 µM] | activity change, negative = cytotoxicity (CAOV3) 11.9% [at 11.6 µM] | activity change, negative = cytotoxicity (CASKI) 0.731% [at 11.6 µM] | activity change, negative = cytotoxicity (Es-2) 6.73% [at 11.6 µM] | activity change, negative = cytotoxicity (HeLa) -3.64% [at 11.6 µM] | activity change, negative = cytotoxicity (Hek293T) 6.05% [at 11.6 µM] | activity change, negative = cytotoxicity (JEG-3) -0.361% [at 11.6 µM]

C=C1CCC2C(C)(C(=O)O)CCCC2(C)C1CC/C(C)=C\CO (stereo unspecified)
inactive: outcome (HACAT) | outcome (NIH3T3) | Potency (C33A) | Potency (CAOV3) | outcome (CASKI) | Potency (Es-2) | Potency (HeLa) | Potency (Hek293T) | Potency (JEG-3)

COc1ccc(/C=C/C(=O)O[C@@H]2[C@@H](O[C@@H]3O[C@H](CO)[C@@H](O)[C@H](O)[C@H]3O)[C@@H](O)[C@H](O[C@H]3C4C=CO[C@@H](O[C@@H]5O[C@H](CO)[C@@H](O)[C@H](O)[C@H]5O)C4[C@@]4(CO)O[C@@H]34)O[C@H]2C)cc1 (stereo partly specified)
inactive: outcome (HACAT) inactive [at 9.27 µM] | outcome (NIH3T3) inactive [at 9.27 µM] | activity change, negative = cytotoxicity (C33A) -3.09% [at 11.6 µM] | activity change, negative = cytotoxicity (CAOV3) -4.58% [at 11.6 µM] | activity change, negative = cytotoxicity (CASKI) 6.26% [at 11.6 µM] | activity change, negative = cytotoxicity (Es-2) 3.1% [at 11.6 µM] | activity change, negative = cytotoxicity (HeLa) 5.69% [at 11.6 µM] | activity change, negative = cytotoxicity (Hek293T) 2.2% [at 11.6 µM] | activity change, negative = cytotoxicity (JEG-3) 7.02% [at 11.6 µM]

CC1(C)CC[C@]2(C(=O)O[C@@H]3O[C@H](CO)[C@@H](O)[C@H](O)[C@H]3O)CC[C@]3(C)C(=CCC4[C@@]5(C)CC[C@H](O[C@@H]6O[C@H](C(=O)O)[C@@H](O[C@@H]7O[C@H](CO)[C@@H](O)[C@H](O)[C@H]7O)[C@H](O)[C@H]6O[C@@H]6O[C@H](CO)[C@@H](O)[C@H](O)[C@H]6O)C(C)(C)C5CC[C@]43C)C2C1 (stereo partly specified)
inactive: outcome (HACAT) inactive [at 9.27 µM] | outcome (NIH3T3) inactive [at 9.27 µM] | activity change, negative = cytotoxicity (C33A) -1.12% [at 11.6 µM] | activity change, negative = cytotoxicity (CAOV3) 5.45% [at 11.6 µM] | activity change, negative = cytotoxicity (CASKI) 8.01% [at 11.6 µM] | activity change, negative = cytotoxicity (Es-2) -12.1% [at 11.6 µM] | activity change, negative = cytotoxicity (HeLa) 0.908% [at 11.6 µM] | activity change, negative = cytotoxicity (Hek293T) 0.105% [at 11.6 µM] | activity change, negative = cytotoxicity (JEG-3) 18.6% [at 11.6 µM]

CCC(C)C(N)C(=O)NCCN1CCOCC1 (stereo unspecified)
inactive: outcome (HACAT) | outcome (NIH3T3) | Potency (C33A) | Potency (CAOV3) | outcome (CASKI) | Potency (Es-2) | Potency (HeLa) | Potency (Hek293T) | Potency (JEG-3)
